Reference: PubChem BioAssay (NCI)
Compounds without any hit were thinned out: in the full panel of roughly 83,000, 20% have a hit.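 Percent growth is the endpoint: 0 to 100 indicates growth inhibition (40 means 60% inhibition), 0 means no net growth, and negative values indicate cell death.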 Active and inactive are the calls of the source.

system: UACC-62 melanoma; experiment: NCI-60 one-dose screen, 48 h (100 = growth as untreated, 0 = no growth, -100 = all killed); settings: 10 µM unless noted
Procedure: Growth inhibition of the UACC-62 human tumor cell line is measured as a screen for anti-cancer activity. Cells are grown in 96 well plates and exposed to the test compound for 48 hours. Compounds are tested at a single concentration, which is 10^-5 M for most compounds. The reported endpoint is percent growth (GI% or GIPRCNT), where numbers from 0 - 100% represent growth inhibition, and numbers from -100% - 0 represent cell death. For example, a value of 40 represents 60% growth inhibition. A value of 0 means no net growth occurred over the course of the experiment. A value of -40 indicates 40% of cells at the beginning of the experiment died by the end of the experiment. A value of -100 means all cells are dead at the end of the experiment.
NCI-60 Human Tumor Cell Lines Screen was performed using the standard one-dose NCI protocol, which is described in more detail at https://dtp.cancer.gov/discovery_development/nci-60/default.htm.
Compounds with GIPRCNT values below 10 were considered active. Activity score was based on GIPRCNT using the following formula: […]
Score is 0 for GIPRCNT values of 100 or above, 50 for GIPRCNT values of 0, and 100 for GIPRCNT values of -100.

Structure (SMILES) | growth
COc1cc(/C=C2\SC(=O)NC2=O)ccc1OCC(=O)Nc1ccc(C(=O)/C=C/c2cc3ccccc3nc2Cl)cc1 | 84.3% (inactive)
CCc1ccc(NC(=O)N[C@@H](Cc2cccc(F)c2)C(=O)N[C@@H]2C(=O)N3CCC[C@H]3C(=O)N3CCCC[C@H]3C(=O)N[C@@H](C)C(=O)N3C[C@H](C)C[C@H]3C(=O)O[C@H]2C)c(F)c1 | 21.1% (inactive)
N/C(=N\OC(=O)CSc1nc2ccccc2s1)c1ccc2ccccc2c1 | 91.4% (inactive)
Cc1cc(-c2ccc3nc(N)sc3c2)nc2ccc3[nH]ncc3c12 | 21.9% (inactive)
C/C(=C(/C)C1CC1CCN(C(=O)c1ccccn1)S(=O)(=O)c1ccc(C)cc1)C1CCCCC1 (stereo not given) | 63.6% (inactive)
Cc1cn(-c2cc(NC(=O)c3cncc(C#Cc4cnc5ccc(OCCCS(C)(=O)=O)nn45)c3)cc(C(F)(F)F)c2)cn1 | 21.4% (inactive)
COc1ccc(Cn2cc3c(c2-c2cc(OC)c(OC)c(OC)c2)CCCc2cnoc2-3)cc1 | 33.9% (inactive)
O=C(/C=C/c1cn(-c2ccccc2)nc1-c1ccc(Cl)cc1)c1cc2ccccc2oc1=O | 52.7% (inactive)
NC(=O)c1c(NC(=O)c2cccc(C(F)(F)F)c2F)sc2c1CCC(=O)C2 | 11.1% (inactive)
COc1ccc([C@H]2c3[nH]c4ccccc4c3C[C@@H]3C(=O)N(C4CCN(Cc5ccccc5)CC4)CC(=O)N23)c(OC)c1 | 87.2% (inactive)
C#C[C@]1(O)CC[C@H]2[C@@H]3CC=C4c5sc(C6CC6)nc5CC[C@]4(C)[C@H]3CC[C@@]21C | 67.7% (inactive)
COc1ccc([C@@H]2[C@@H](O)C(=O)N2c2cc(OC)c(OC)c(OC)c2)cc1Cl | 26.1% (inactive)
N/C(=N\c1nc2ccc([N+](=O)[O-])cc2s1)C(Cl)(Cl)Cl | 54.7% (inactive)
COc1cc(-c2noc(C[C@@H](NC(=O)OCc3ccccc3)C(C)C)n2)cc(OC)c1OC | 88.4% (inactive)
COc1ccc(NC2=C(Cl)C(=O)C(C)=C(C)C2=O)cc1 | 91% (inactive)
C=C(C)[C@@H]1CC[C@]2(C(=O)NCCCN(CCC#N)CCC#N)CC[C@]3(C)[C@H](CC[C@@H]4[C@@]5(C)CCC(=O)C(C)(C)[C@@H]5CC[C@]43C)[C@@H]12 | 88.3% (inactive)
c1cncc(-c2cn3nc(-c4c[nH]c5ccccc45)sc3n2)c1 | 55.3% (inactive)
O=C(NCCCNc1cc(-c2cn(-c3ccccc3)nc2-c2cccc(O)c2)ccn1)Nc1ccc(F)cc1 | 8.05% (active)
Cc1ccc(NC(=O)N[C@@H](Cc2cc(F)cc(F)c2)C(=O)NC2C(=O)N3CCC[C@H]3C(=O)N3CCCC[C@H]3C(=O)N[C@@H](C)C(=O)N3C[C@H](C)C[C@H]3C(=O)O[C@H]2C)c(F)c1 (stereo not given in full) | 30.3% (inactive)
CN1C(=O)N(C)C2C1NN=c1s/c(=C\c3ccccn3)c(=O)n12 (stereo not given) | 90.6% (inactive)

Structure (SMILES) | growth
Nc1ccc(-c2nnc(SCc3ccc(O)c4ncccc34)n2-c2ccccc2)cc1 | 11.9% (inactive)
CCCC(=O)NC(c1cccnc1)c1cc(Cl)c2cccnc2c1O (stereo not given) | 23.8% (inactive)
Cc1ccc(C2CC(c3ccc(Nc4nc(NCCO)nc(Nc5ccc(Cl)cc5)n4)cc3)=Nc3c(N)nc(N)nc3N2)cc1 (stereo not given) | 107% (inactive)
C/C(=C(/c1ccc(O)cc1)c1ccc(OCCN(C)C)cc1)c1ccc(Cl)cc1 | -27.3% (active)
O=C(COc1cccc2cccnc12)Nc1ccc(C(=O)/C=C/c2ccc(Cl)cc2)cc1 | 72.6% (inactive)
Oc1ccc(CSc2nnc(-c3ccc(Oc4ccccc4)cc3)o2)c2cccnc12 | 22.6% (inactive)
COc1ccccc1N1CCN(C2=NN=C(c3cccc(Cl)c3)c3ccccc3C2)CC1 | 31.6% (inactive)
O=C(NCCCCCCNC(=O)c1c2c(nc3ccccc13)-c1cccnc1SC2)c1c2c(nc3ccccc13)-c1cccnc1SC2 | 12.2% (inactive)
C#CCOc1ccc(C(Nc2ccc(OC)cc2)c2nnnn2C2CCCCC2)cc1 (stereo not given) | 73.4% (inactive)
CSc1ccc(/C(=N/N=C(N)N)c2ccccc2)cc1 | 44% (inactive)
COc1ccc(/C=N\NC(=O)c2ccc3nc(-c4ccc(Br)cc4)[nH]c3c2)cc1 | 34.6% (inactive)
CCN1C(=O)N(CC)C2SC(N/N=C/c3ccccc3)=NC21 (stereo not given) | 37% (inactive)
O=C1NC(=O)/C(=C/c2ccc(OCc3cc4ccccc4nc3Cl)cc2)S1 | 83.7% (inactive)
CCOC(=O)c1c(NC(=O)c2ccc(C(C)(C)C)cc2)sc2cc(OCCN3CCCCC3)ccc12 | 102% (inactive)
C/C(=N\NC(=O)CSc1nc2sc3c(c2c(=O)n1-c1ccccc1)CCC(C)C3)c1ccc(Cl)cc1 (stereo not given) | 4.83% (active)
CC(=O)Nc1nc2c(s1)C1=CC[C@H]3[C@@H]4CC[C@H](C(C)=O)[C@@]4(C)CC[C@@H]3[C@@]1(C)CC2 | 73.7% (inactive)
Clc1ccc(-c2nc3ccc(/C(=N\N=C\c4ccccc4)c4ccccc4)cc3[nH]2)cc1 | 88.8% (inactive)
CCNCCCn1c2c(c3cc(OC)c(OC)cc3c1=O)C(=O)c1cc(OC)cnc1-2 | 5.63% (active)
N#Cc1c(-c2ccccc2)cc(-c2c[nH]c3ccccc23)nc1-c1c[nH]c2ccccc12 | 94.9% (inactive)
C#C[C@]1(O)CC[C@H]2[C@@H]3CC=C4c5sc(-c6ccccn6)nc5CC[C@]4(C)[C@H]3CC[C@@]21C | 67.6% (inactive)
